# Experimental data from PubChem BioAssay (NCATS).
# Results filed as inconclusive are left out. Entries that show only a call come without a potency. Active and inactive are the calls of the source. Calls come from the whole dose curve; as a rule, active = well fitted curve in the direction sought with a large enough effect; inconclusive = small, poorly fitted or top-dose-only effect, or another doubt; inactive = no such curve, though single readings can be large; an effect the other way counts as inactive or inconclusive.
# Key:
# [1] = target: Aldehyde dehydrogenase, mitochondrial (Homo sapiens) (UniProt P05091); assay: qHTS for Inhibitors of the Aldehyde Dehydrogenase Family (ALDH2) Primary screen (AID 2061308); settings: ALDH2 enzyme inhibition qHTS, 1536-well; series mostly up to 56 µM; note: nearly all actives have a fitted effect of over 55% in size; note: potency is the fitted concentration of half-maximal effect
# [2] = target: Retinaldehyde dehydrogenase 3 (Homo sapiens) (UniProt P47895); assay: qHTS for Inhibitors of the Aldehyde Dehydrogenase Family (ALDH1A3) Primary screen (AID 2061315); settings: ALDH inhibition qHTS; series mostly up to 56 µM
SMILES,Potency [1],Potency [2]
Cc1cc(C)nc(NC(=S)N2CCN(c3nccs3)CC2)c1,inactive,inactive
Cc1cc(N[S+](=O)([O-])c2cc3c(cc2F)NC(=O)CC3)ccc1Br,inactive,inactive
O=C1CCc2cc(S(=O)(=O)Nc3cccnc3)ccc2N1,inactive,inactive
O=C1CCCC2=C1C(c1c(Cl)cccc1Cl)N=C(Nc1nc3ccccc3o1)N2 (stereo not given),inactive,inactive
CC1CCC2C(C)(C)C(O)CCC2(C)C12Cc1c(O)cc3c(c1O2)CN(C(CCCN=C(N)N)C(=O)O)C3=O (stereo not given),inactive,inactive
CCN(CC)CCCC(C)n1c(-c2ccccc2)nc2c(N3CCOCC3)nc(C)nc21 (stereo not given),inactive,inactive
O=C1c2ccccc2C(=O)N1Cc1ccncc1,inactive,inactive
N#Cc1cc(NC(=O)Nc2nnc(-c3ccncc3)s2)ccc1F,inactive,inactive
Cc1cc(C)nc(NC(=S)N2CCN(c3ccc([N+](=O)[O-])cc3Cl)CC2)c1,inactive,inactive
Cn1nnnc1Sc1ncnc2scc(-c3ccccc3F)c12,inactive,inactive
O=C(CNC(=O)C1CCCCC1)OC(C(=O)Nc1cc(C(F)(F)F)ccc1Cl)c1ccccc1 (stereo not given),inactive,inactive
CCOC(=O)c1cccc(NS(=O)(=O)c2ccc(NC(=O)Cc3ccc(Cl)c(Cl)c3)cc2)c1,inactive,inactive
Cn1nnnc1Sc1ncnc2scc(-c3ccsc3)c12,inactive,inactive
COC(=O)c1c(-c2ccccc2)no[n+]1[O-],inactive,inactive
Cc1cc(-c2nnc3n2CCCCCC3)c(C)n1-c1ccccc1,inactive,inactive
COc1cc(/C=C/CO)cc(OC)c1O[C@@H]1O[C@H](CO[C@@H]2O[C@H](CO)[C@@H](O)[C@H](O)[C@H]2O)[C@@H](O)[C@H](O)[C@H]1O,inactive,inactive
Cc1ccc(C)c(SC2CS(=O)(=O)c3ccccc32)c1 (stereo not given),inactive,inactive
O=c1c2ccccc2nc2sc(Nc3cccc4ccccc34)nn12,inactive,inactive
N=c1c2c(ccn1Cc1ccccc1)Oc1ccc3ccccc3c1C2c1ccccc1 (stereo not given),inactive,inactive
Cc1cc(C)nc(NC(=S)N2CCN(c3ncc(C(F)(F)F)cc3Cl)CC2)c1,inactive,inactive
CC(=O)/C=C/[C@H]1[C@](C)(O)[C@@H](O)[C@H](O)C2C(C)(C)CCC[C@@]21C (stereo not given in full),inactive,inactive
CC1CN(c2cc3c(cc2F)c(=O)c(C(=O)O)cn3-c2ccc(F)cc2F)CCN1 (stereo not given),inactive,inactive

SMILES,Potency [1],Potency [2]
O=C(NNC(=O)c1nc2ccccc2[nH]1)OCc1ccccc1,inactive,inactive
O=c1[nH]c2ccc(S(=O)(=O)N3CCN(S(=O)(=O)c4ccc5c(c4)OCCO5)CC3)cc2[nH]c1=O,inactive,inactive
C(=Nc1cccnc1)c1cccs1,inactive,inactive
Cc1cc2c(s1)c1cnn(Cc3cc(C(F)(F)F)ccc3F)c(=O)c1n2C,inactive,inactive
COc1ccc(OC)c(C2=Nn3c(nnc3-c3ccccc3O)SC2)c1,inactive,inactive
Cc1ccc(NS(=O)(=O)c2cccc(Cl)c2)cc1C,inactive,inactive
O=S(=O)(c1ccc2c(c1)OCCO2)C1CCC(S(=O)(=O)c2c(F)cccc2F)CC1 (stereo not given),inactive,inactive
Cc1cccc(CNc2ccnc(-c3cccc(C(F)(F)F)c3)n2)c1,inactive,inactive
O=C1c2ccccc2C(=O)N1c1ccc(O)cc1,inactive,inactive
COc1ccc(CNc2ccc(S(=O)(=O)Nc3nccs3)cc2)c(O)c1,inactive,inactive
CC(C)(C)c1ccc(C(=O)NCC(=O)OC(C(=O)Nc2cc(C(F)(F)F)ccc2Cl)c2ccccc2)cc1 (stereo not given),inactive,inactive
COC(=O)c1ccccc1C(=O)Nc1nc(-c2ccccc2)cs1,inactive,inactive
CC(C)c1nc2c(cnn2C)c(=O)n1N,inactive,inactive
O=C1CCCC2=C1C(c1ncccc1C(F)(F)F)N=C(Nc1nc3ccccc3o1)N2 (stereo not given),inactive,inactive
CN(Cc1ccc(-c2ccccc2)cc1)c1nc(-c2ccccc2C(F)(F)F)nc2ccccc12,inactive,inactive
Cc1noc(C)c1-c1ccc2ncnc(NCc3ccc(Br)cc3)c2c1,inactive,inactive
COc1cccc(CNc2ccc(S(=O)(=O)Nc3ncc(C)s3)cc2)c1O,inactive,inactive
Cc1ccccc1C(=O)N1CCc2cc(-c3nc(NC(=O)c4ccc5c(c4)OCO5)sc3C)ccc21,inactive,inactive
Oc1ccc(COC2CCCC2)c2cccnc12,inactive,inactive
CCCC1CCC(C(=O)Nc2ccc(S(=O)(=O)Nc3nccs3)cc2)CC1 (stereo not given),inactive,inactive
O=C(Nc1ccc(-n2cncn2)c(F)c1)Nc1nnc(-c2ccncc2)s1,inactive,inactive
Cc1cc2c(s1)c1cnn(Cc3c(F)ccc(F)c3Cl)c(=O)c1n2C,inactive,inactive

SMILES,Potency [1],Potency [2]
COc1cccc(Cn2ncc3c4sc(SC)cc4n(C)c3c2=O)c1,inactive,inactive
CC(C)(C)OC(=O)NCC(=O)NNC(=O)c1nc2ccccc2[nH]1,inactive,inactive
Cc1ccnc(NC(=S)N[C@H]2CCN(c3cccc(C(F)(F)F)c3)C2)c1,inactive,inactive
O=C(CN1C(=O)N/C(=C\c2cccn2-c2cccc(C(=O)O)c2)C1=O)Nc1cccc(F)c1,inactive,inactive
Cc1ccc(NC(=O)CSc2nnc(-c3cccc([S+](=O)([O-])N4CCCC4)c3)n2-c2c(C)cccc2C)cc1,inactive,inactive
Cc1ccc(NS(=O)(=O)c2cccc(C(=O)O)c2)cc1C,inactive,inactive
Cc1ccc(S(=O)(=O)Nc2cccc(C(=O)Nc3nc(-c4ccccc4)cs3)c2)cc1,inactive,inactive
C=C1C(=O)O[C@H]2C1CCC(C)=C1C(=O)C=C(C)[C@@]12O (stereo not given in full),inactive,inactive
COc1cc(Cn2ncc3c4sc(C)cc4n(C)c3c2=O)cc(OC)c1,inactive,inactive
COc1ccc(C(=O)Nc2nnc(-c3ccco3)o2)cc1OC,inactive,inactive
CCOC(=O)c1nc(NCc2ccccc2)sc1C,inactive,inactive
O=[S+]([O-])(c1c(F)cccc1F)N1CCN([S+](=O)([O-])c2csc3ccccc23)CC1,inactive,inactive
Oc1cc(Nc2ccncc2)cc2cccnc12,inactive,inactive
O=C(Cc1ccc(Cl)c(Cl)c1)Nc1ccc([S+](=O)([O-])Nc2cccc([N+](=O)[O-])c2)cc1,inactive,inactive
O=C(Nc1ccc(Br)cc1)Nc1nnc(-c2ccncc2)s1,inactive,inactive
COC(=O)c1c(NC(=O)COC(=O)c2ccc(Cl)cc2[N+](=O)[O-])sc2c1CCCCC2,inactive,inactive
COc1cc(O)c(C(CC(=O)N2CCCC(C(=O)N3CCCCC3)C2)c2ccc3c(c2)OCO3)c(OC)c1 (stereo not given),inactive,inactive
CC(C)c1ccccc1-c1ncc(F)c(NCC2CCN(c3cccnc3)CC2)n1,inactive,inactive
COc1ccc(-c2nc3ccccc3c(=O)n2Cc2ccco2)cc1COc1c(C)cccc1C,inactive,inactive
CC(=O)Nc1sc2c(c1-c1ccc3c(c1)CCO3)CCNC2,inactive,inactive
Cc1ccc(NS(=O)(=O)c2ccc3c(c2)oc(=O)n3C)cc1C,inactive,inactive
COc1ccc(C2c3c(n(CCCc4ccccc4)cnc3=N)Oc3ccc4ccccc4c32)cc1OC (stereo not given),inactive,inactive

SMILES,Potency [1],Potency [2]
C=CCNc1oc(-c2ccc(F)cc2)nc1C#N,inactive,inactive
COc1cc(F)c(S(=O)(=O)N2CCCN(S(=O)(=O)c3cccc(N)c3)CC2)c(F)c1,inactive,inactive
Cc1ccc(=O)n(CC(=O)NCCc2ccccc2)n1,inactive,inactive
Nc1nc2c(c(N3CC[C@@H](N)C3)n1)CCCc1ccccc1-2,inactive,inactive
CCCCC(OC(=O)CNC(=O)c1ccccc1)C(=O)Nc1cc(C(F)(F)F)ccc1Cl (stereo not given),inactive,inactive
Cc1ccc(-c2ccc(=O)n(CC(=O)N(C3CCCCC3)C3CC3)n2)cc1,inactive,inactive
O=C(Nc1ccc(-c2ccccc2)cc1)[C@H](Cc1ccc(O[S+](=O)([O-])c2cccc3cnccc23)cc1)N[S+](=O)([O-])c1cccc2cnccc12,inactive,inactive
COCCN(CCOC)c1nc(C)nc2c1nc(-c1ccccc1)n2CCN1CCOCC1,inactive,inactive
Cc1cc(C)nc(NC(=S)N2CCN(c3ccc([N+](=O)[O-])c4cccnc34)CC2)c1,inactive,inactive
Cc1cc(C)nc(NC(=S)N2CCN(c3nc4ccccc4o3)CC2)c1,inactive,inactive
C=C1[C@@H](C)[C@H]2[C@H](Cc3c[nH]c4ccccc34)NC(=O)[C@]23C(=O)/C=C/C(=O)[C@H](O)/C(C)=C\[C@@H](C)C/C=C/[C@H]3[C@@H]1O,11.2 µM (active),inactive
Cc1cccc(-n2cnc3cc(C(=O)N4CCCC(C(C)C)C4)ccc32)c1 (stereo not given),inactive,inactive
N#Cc1nc(Nc2cc(F)cc(F)c2)c2ncn(CCN3CCCC3)c2n1,inactive,inactive
O=[S+]([O-])(c1ccc2c(c1)OCCO2)N1CCN([S+](=O)([O-])c2c(F)cc(Br)cc2F)CC1,inactive,inactive
COc1cccc(N2C(=O)c3ccccc3C2=O)n1,inactive,inactive
CN(Cc1cccs1)c1ncnc2ccc(-c3ccc4cn(C)nc4c3)cc12,inactive,inactive
C[C@@H]1[C@H](O)[C@@H]2OC(=O)C3=C2[C@H](CCC3)[C@@]12C[C@@H](c1ccoc1)OC2=O,inactive,inactive
CN(Cc1ccco1)c1ncnc2ccc(-c3ccc4c(c3)OCCO4)cc12,inactive,inactive
N#Cc1c(Oc2ccc(F)c(NC(=O)Cc3cccc(C(F)(F)F)c3)c2)ccc2nc(NC(=O)C3CC3)sc12,inactive,inactive
